# Data: PubChem BioAssay (Tox21)
# Values joined by “and” are separate entries in the source; they are usually repeats but may differ in a detail not shown here. Equal entries are not always repeated. Inconclusive results are not listed. Where a call stands in place of a potency, no number is given. Some compounds were tested as several samples or in several runs, with calls that do not always agree. Active and inactive are the calls of the source. Calls come from the whole dose curve; as a rule, active = well fitted curve in the direction sought with a large enough effect in the repeat runs; inconclusive = weak or mixed curves; inactive = no such curve, though single readings can be large; an effect the other way counts as inactive or inconclusive.
# How the values were obtained:
# [1] = biological target: Cytochrome P450 2D6 (Homo sapiens) (UniProt P10635); assay: Cytochrome P450 Family 2 Subfamily D Member 6 (CYP2D6) small molecule antagonists: luciferase reporter qHTS assay (AID 1671196); conditions: P450-Glo CYP2D6 enzyme assay, luciferin luminescence, 1 h; series mostly up to 115 µM; note: nearly all actives have a fitted effect of over 50% in size; note: potency is the fitted concentration of half-maximal effect
# Method in brief: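 P450-Glo format: CYP2D6 converts a proluciferin substrate to luciferin in an NADPH-driven reaction lasting 1 h at room temperature. Light output, proportional to CYP2D6 activity, reflects interference by test chemicals.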
# [2] = biological target: Cytochrome P450 2C19 (Homo sapiens) (UniProt P33261); assay: Cytochrome P450 Family 2 Subfamily C Member 19 (CYP2C19) small molecule antagonists: luciferase reporter qHTS assay (AID 1671197); conditions: P450-Glo CYP2C19 enzyme, luciferin luminescence, 1 h; series mostly up to 52.9 µM; note: nearly all actives have a fitted effect of over 65% in size; note: potency is the fitted concentration of half-maximal effect
# Method in brief: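 Compounds were tested on CYP2C19 activity via proluciferin conversion to luciferin. The 37C, 1 h reaction followed NADPH addition; detection reagent stopped it.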
# [3] = biological target: Cytochrome P450 2C9 (Homo sapiens) (UniProt P11712); assay: Cytochrome P450 Family 2 Subfamily C Member 9 (CYP2C9) small molecule antagonists: luciferase reporter qHTS assay (AID 1671198); conditions: P450-Glo CYP2C9 enzyme assay, luciferin luminescence; series mostly up to 115 µM; note: nearly all actives have a fitted effect of over 50% in size; note: potency is the fitted concentration of half-maximal effect
# Method in brief: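 CYP2C9 activity was measured with a P450-Glo proluciferin substrate. Enzyme–substrate mix was held with compound for 10 min at room temperature, then NADPH regeneration solution was added for 1 h at 37C. Luciferin product was read as luminescence.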
# [4] = biological target: Cytochrome P450 1A2 (Homo sapiens) (UniProt P05177); assay: Cytochrome P450 Family 1 Subfamily A Member 2 (CYP1A2) small molecule antagonists: luciferase reporter qHTS assay (AID 1671199); conditions: P450-Glo CYP1A2 enzyme, luciferin luminescence, 1 h; series mostly up to 53 µM; note: nearly all actives have a fitted effect of over 50% in size; note: potency is the fitted concentration of half-maximal effect
# Method in brief: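 Inhibition of CYP1A2 conversion of proluciferin to luciferin, detected by luminescence. Reaction run 1 h at room temperature with NADPH regeneration after brief compound preincubation.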
# [5] = biological target: Voltage-gated inwardly rectifying potassium channel KCNH2 (Homo sapiens) (UniProt Q12809); assay: Human Ether-a-go-go-Related Gene (hERG) channel small molecule antagonists: fluorescence cell-based qHTS assay (AID 1671200); conditions: hERG-U2OS cells, FluxOR thallium flux fluorescence; series mostly up to 76.8 µM;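 note: hERG-expressing U2OS cells given a thallium stimulus after FluxOR II dye loading; nearly all actives have a fitted effect of over 50% in size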
# Method in brief: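 U2OS cells expressing the channel were plated at 1000 cells/well, incubated overnight at 37 C, then loaded with FluxOR II thallium-sensitive dye for 1 h at room temperature in the dark, with a further 10 min at room temperature before stimulation.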
# [6] = biological target: Cytochrome P450 3A4 (Homo sapiens) (UniProt P08684); assay: Cytochrome P450 Family 3 Subfamily A Member 4 (CYP3A4) small molecule antagonists: luciferase reporter qHTS assay (AID 1671201); conditions: P450-Glo CYP3A4 enzyme, luciferin luminescence, 1 h; series mostly up to 115 µM; note: nearly all actives have a fitted effect of over 50% in size
# Method in brief: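 P450-Glo CYP3A4 system with proluciferin substrate; compounds preincubated 10 min RT with enzyme-substrate mix, then NADPH regeneration added for 1 h RT. Detection reagent 20 min, luminescence read as relative luminescence units.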
# Chain of Voltage-gated inwardly rectifying potassium channel KCNH2 (Homo sapiens) (Q12809 whole entry, looked up): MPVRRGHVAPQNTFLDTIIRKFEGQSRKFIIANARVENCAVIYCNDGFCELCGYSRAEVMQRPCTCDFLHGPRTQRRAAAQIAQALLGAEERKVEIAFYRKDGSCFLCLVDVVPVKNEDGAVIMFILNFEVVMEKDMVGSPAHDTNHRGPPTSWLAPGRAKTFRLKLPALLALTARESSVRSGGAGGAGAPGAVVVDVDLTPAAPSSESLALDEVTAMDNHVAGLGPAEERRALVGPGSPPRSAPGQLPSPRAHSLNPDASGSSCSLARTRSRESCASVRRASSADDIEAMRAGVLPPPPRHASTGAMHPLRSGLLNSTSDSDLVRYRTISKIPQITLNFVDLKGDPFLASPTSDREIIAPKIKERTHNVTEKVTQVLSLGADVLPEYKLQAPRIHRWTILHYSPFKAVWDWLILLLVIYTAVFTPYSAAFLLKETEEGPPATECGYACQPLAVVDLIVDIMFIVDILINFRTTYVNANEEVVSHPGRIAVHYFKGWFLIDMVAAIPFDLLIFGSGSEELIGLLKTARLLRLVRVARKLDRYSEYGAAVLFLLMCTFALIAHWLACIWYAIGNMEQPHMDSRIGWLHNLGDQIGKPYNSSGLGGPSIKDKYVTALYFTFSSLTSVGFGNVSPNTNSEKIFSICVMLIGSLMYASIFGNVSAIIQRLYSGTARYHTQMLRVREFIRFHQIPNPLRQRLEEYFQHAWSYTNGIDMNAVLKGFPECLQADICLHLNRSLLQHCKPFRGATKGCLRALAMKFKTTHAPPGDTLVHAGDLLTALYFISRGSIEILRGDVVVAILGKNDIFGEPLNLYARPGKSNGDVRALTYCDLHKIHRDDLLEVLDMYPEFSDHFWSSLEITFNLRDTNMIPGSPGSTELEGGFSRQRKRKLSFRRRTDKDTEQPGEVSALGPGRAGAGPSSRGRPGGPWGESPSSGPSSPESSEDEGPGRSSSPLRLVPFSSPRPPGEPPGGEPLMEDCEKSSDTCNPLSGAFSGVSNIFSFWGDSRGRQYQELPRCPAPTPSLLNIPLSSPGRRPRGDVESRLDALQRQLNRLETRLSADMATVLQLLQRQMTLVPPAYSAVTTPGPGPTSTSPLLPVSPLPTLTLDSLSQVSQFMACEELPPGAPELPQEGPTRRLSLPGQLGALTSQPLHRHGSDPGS
# Chain of Cytochrome P450 3A4 (Homo sapiens) (P08684 whole entry, looked up): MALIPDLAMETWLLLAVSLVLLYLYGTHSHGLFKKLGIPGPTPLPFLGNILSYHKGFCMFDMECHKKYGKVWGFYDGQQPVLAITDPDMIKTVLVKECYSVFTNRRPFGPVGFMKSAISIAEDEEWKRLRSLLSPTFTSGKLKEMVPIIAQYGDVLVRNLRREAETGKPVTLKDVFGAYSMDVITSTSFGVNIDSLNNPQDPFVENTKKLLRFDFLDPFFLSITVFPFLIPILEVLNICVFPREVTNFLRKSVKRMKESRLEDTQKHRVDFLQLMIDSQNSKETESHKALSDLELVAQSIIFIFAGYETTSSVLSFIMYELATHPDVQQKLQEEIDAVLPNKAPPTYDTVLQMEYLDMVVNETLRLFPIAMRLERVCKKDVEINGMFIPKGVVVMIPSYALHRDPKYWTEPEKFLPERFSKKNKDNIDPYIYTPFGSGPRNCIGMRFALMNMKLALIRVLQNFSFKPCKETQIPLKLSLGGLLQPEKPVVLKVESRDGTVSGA
# Chain of Cytochrome P450 2D6 (Homo sapiens) (P10635 whole entry, looked up): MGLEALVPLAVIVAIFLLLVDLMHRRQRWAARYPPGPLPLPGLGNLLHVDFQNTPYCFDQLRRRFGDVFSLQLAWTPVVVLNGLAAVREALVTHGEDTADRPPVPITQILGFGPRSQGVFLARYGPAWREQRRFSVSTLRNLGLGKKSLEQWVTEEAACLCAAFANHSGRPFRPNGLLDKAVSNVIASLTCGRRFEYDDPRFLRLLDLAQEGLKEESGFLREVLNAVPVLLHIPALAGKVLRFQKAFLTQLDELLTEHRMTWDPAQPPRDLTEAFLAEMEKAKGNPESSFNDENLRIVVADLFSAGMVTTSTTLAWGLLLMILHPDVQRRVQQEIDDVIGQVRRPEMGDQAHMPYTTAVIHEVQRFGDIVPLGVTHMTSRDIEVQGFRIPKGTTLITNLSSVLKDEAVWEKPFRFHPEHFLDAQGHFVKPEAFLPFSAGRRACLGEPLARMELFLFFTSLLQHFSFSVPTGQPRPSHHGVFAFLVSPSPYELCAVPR
# Chain of Cytochrome P450 2C19 (Homo sapiens) (P33261 whole entry, looked up): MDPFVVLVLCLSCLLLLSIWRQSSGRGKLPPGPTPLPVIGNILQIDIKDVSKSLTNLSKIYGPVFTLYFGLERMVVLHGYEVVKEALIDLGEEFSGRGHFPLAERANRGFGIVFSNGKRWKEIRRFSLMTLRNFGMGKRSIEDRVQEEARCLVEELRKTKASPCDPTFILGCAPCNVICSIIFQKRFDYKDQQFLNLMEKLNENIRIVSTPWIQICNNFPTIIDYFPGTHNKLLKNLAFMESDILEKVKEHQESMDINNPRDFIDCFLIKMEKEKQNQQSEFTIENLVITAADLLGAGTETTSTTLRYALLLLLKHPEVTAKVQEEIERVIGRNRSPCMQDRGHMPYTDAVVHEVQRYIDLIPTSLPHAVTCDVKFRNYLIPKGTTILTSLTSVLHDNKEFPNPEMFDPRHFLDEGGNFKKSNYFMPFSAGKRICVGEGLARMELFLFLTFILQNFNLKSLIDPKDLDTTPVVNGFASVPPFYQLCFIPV
# Chain of Cytochrome P450 1A2 (Homo sapiens) (P05177 whole entry, looked up): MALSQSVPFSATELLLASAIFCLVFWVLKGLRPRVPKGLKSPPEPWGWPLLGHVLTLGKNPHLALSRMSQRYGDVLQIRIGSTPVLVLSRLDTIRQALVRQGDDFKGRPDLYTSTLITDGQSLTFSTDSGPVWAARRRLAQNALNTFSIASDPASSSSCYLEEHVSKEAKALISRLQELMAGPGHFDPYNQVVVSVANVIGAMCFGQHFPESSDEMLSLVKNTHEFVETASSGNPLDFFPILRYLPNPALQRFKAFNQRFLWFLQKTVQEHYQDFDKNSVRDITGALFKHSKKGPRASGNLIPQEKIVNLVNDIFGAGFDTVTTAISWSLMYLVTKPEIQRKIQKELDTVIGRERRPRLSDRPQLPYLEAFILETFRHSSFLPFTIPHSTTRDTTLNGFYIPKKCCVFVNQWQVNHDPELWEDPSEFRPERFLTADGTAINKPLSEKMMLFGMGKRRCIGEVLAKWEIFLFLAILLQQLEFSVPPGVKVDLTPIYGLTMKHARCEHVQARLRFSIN
# Chain of Cytochrome P450 2C9 (Homo sapiens) (P11712 whole entry, looked up): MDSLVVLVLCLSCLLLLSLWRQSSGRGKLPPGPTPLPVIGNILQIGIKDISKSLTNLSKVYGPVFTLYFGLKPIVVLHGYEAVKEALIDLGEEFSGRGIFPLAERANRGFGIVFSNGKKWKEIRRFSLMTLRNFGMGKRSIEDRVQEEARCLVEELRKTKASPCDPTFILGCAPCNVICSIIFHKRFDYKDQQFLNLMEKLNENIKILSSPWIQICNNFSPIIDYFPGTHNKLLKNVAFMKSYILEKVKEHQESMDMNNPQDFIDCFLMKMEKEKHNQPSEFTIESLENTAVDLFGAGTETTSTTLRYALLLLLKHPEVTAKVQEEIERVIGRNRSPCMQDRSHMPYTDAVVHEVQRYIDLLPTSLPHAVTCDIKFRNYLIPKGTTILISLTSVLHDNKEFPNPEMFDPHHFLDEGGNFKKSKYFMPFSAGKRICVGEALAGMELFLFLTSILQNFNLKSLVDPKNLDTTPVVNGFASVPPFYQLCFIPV
smiles,measurement,setting,value
CCc1nccnc1CC,"activity change, negative = inhibition",[1],-14% [at 23.6 µM] (inactive)
same,Potency,[2],inactive
same,"activity change, negative = inhibition",[3],2.92% [at 23.6 µM] (inactive)
same,Potency,[4],inactive
same,"activity change, negative = inhibition",[5],-2.32% [at 15.8 µM] (inactive)
same,"activity change, negative = inhibition",[6],8.66% [at 23.6 µM] (inactive)
O=C(O)CN(CCOCCOCCN(CC(=O)O)CC(=O)O)CC(=O)O,"activity change, negative = inhibition",[1],-9.59% [at 0.435 µM] (inactive)
same,"activity change, negative = inhibition",[2],-11.6% [at 0.435 µM] (inactive)
same,"activity change, negative = inhibition",[3],4.56% [at 0.435 µM] (inactive)
same,"activity change, negative = inhibition",[4],-6.73% [at 0.435 µM] (inactive)
same,"activity change, negative = inhibition",[6],0.649% [at 0.435 µM] (inactive)
CC(C)NC(=O)NC(C)C,Potency,[1],inactive
same,Potency,[2],inactive
same,Potency,[3],inactive
same,Potency,[4],inactive
same,Potency,[6],inactive
N[C@H](C(=O)O)c1ccc(O)cc1,"activity change, negative = inhibition",[1],-10.2% [at 23.6 µM] (inactive)
same,Potency,[2],inactive
same,"activity change, negative = inhibition",[3],-0.95% [at 23.6 µM] (inactive)
same,Potency,[4],inactive
same,"activity change, negative = inhibition",[5],1.26% [at 15.8 µM] (inactive)
same,"activity change, negative = inhibition",[6],-17% [at 23.6 µM] (inactive)
CC(C)OC(=O)c1ccccc1,Potency,[1],inactive
same,Potency,[2],inactive
same,Potency,[3],inactive
same,Potency,[4],inactive
same,Potency,[5],inactive
same,Potency,[6],inactive
OCCCC1CCCCC1,Potency,[1],inactive
same,Potency,[2],inactive
same,Potency,[3],inactive
same,Potency,[4],inactive
same,Potency,[5],inactive
same,Potency,[6],inactive
O=C(O)CCCc1ccccc1,Potency,[1],inactive
same,Potency,[2],inactive
same,Potency,[3],inactive
same,Potency,[4],inactive
same,Potency,[6],inactive
CN1CCN(c2cc3c(cc2F)c(=O)c(C(=O)O)cn3-c2ccc(F)cc2)CC1,Potency,[1],inactive
same,Potency,[2],inactive
same,Potency,[3],inactive
same,Potency,[4],inactive
same,Potency,[5],inactive
same,Potency,[6],inactive
N[C@@H](C(=O)N[C@@H]1C(=O)N2C(C(=O)O)=C(Cl)CS[C@H]12)c1ccccc1,"activity change, negative = inhibition",[1],-15.8% [at 10.5 µM] (inactive)
same,"activity change, negative = inhibition",[2],33.2% [at 10.5 µM] (inactive)
same,"activity change, negative = inhibition",[3],-2.01% [at 10.5 µM] (inactive)
same,"activity change, negative = inhibition",[4],7.47% [at 10.5 µM] (inactive)
same,"activity change, negative = inhibition",[5],-6.12% [at 6.97 µM] (inactive)
same,"activity change, negative = inhibition",[6],-15.7% [at 10.5 µM] (inactive)
O=S(O)CO,Potency,[1],inactive
same,Potency,[2],inactive
same,Potency,[3],inactive
same,Potency,[4],inactive
same,Potency,[6],inactive
CCSC(=O)N(CC(C)C)CC(C)C,Potency,[1],inactive
same,Potency,[2],inactive
same,Potency,[3],inactive
same,Potency,[4],inactive
same,Potency,[5],inactive
same,Potency,[6],inactive
CCOC(C)(C)C,Potency,[1],inactive
same,Potency,[2],inactive
same,Potency,[3],inactive
same,Potency,[4],inactive
same,Potency,[6],inactive
CC(C(=O)O)c1ccc(CC2CCCC2=O)cc1 (stereo not drawn),Potency,[1],inactive
same,Potency,[2],inactive
same,Potency,[3],inactive
same,Potency,[4],inactive
same,Potency,[5],inactive
same,Potency,[6],inactive
ClC(Cl)(Br)Br,Potency,[1],39.2 µM (active)
same,Potency,[2],inactive
same,Potency,[3],inactive
same,Potency,[4],inactive
same,Potency,[6],inactive
O=c1cc(-c2ccccc2)oc2ccccc12,Potency,[1],inactive
same,Potency,[2],31.7 µM (active) and 7.92 µM (active)
same,Potency,[3],17.8 µM (active) and 15.4 µM (active)
same,Potency,[4],317 nM (active) and 477 nM (active)
same,Potency,[6],inactive
COC(=O)c1c(Cl)c(Cl)c(C(=O)OC)c(Cl)c1Cl,Potency,[1],inactive and 31.7 µM (active)
same,Potency,[2],28.3 µM (active) and 15.9 µM (active)
same,Potency,[3],inactive
same,Potency,[4],317 nM (active) and 154 nM (active)
same,Potency,[6],inactive
Cc1cccc(C)c1NC(=O)C(C)N (stereo not drawn),Potency,[1],inactive
same,Potency,[2],inactive
same,Potency,[3],inactive
same,Potency,[4],inactive
same,Potency,[5],inactive
same,Potency,[6],inactive
NCCCNCCSP(=O)(O)O,"activity change, negative = inhibition",[1],-0.545% [at 10.5 µM] (inactive)
same,"activity change, negative = inhibition",[2],-2.49% [at 10.5 µM] (inactive)
same,"activity change, negative = inhibition",[3],10.3% [at 10.5 µM] (inactive)
same,"activity change, negative = inhibition",[4],-21.8% [at 10.5 µM] (inactive)
same,"activity change, negative = inhibition",[5],-1.01% [at 6.97 µM] (inactive)
same,"activity change, negative = inhibition",[6],5.88% [at 10.5 µM] (inactive)
CCCCOCCOCCOCCCC,Potency,[1],inactive
same,Potency,[2],inactive
same,Potency,[3],inactive
same,Potency,[4],inactive
same,Potency,[5],inactive
same,Potency,[6],inactive
NC(=O)COCCN1CCN(C(c2ccccc2)c2ccc(Cl)cc2)CC1 (stereo not drawn),Potency,[1],inactive
same,Potency,[2],inactive
same,Potency,[3],inactive
same,Potency,[4],inactive
same,Potency,[6],inactive
C[C@H](NC(CCc1ccccc1)C(=O)O)C(=O)N1CCC[C@H]1C(=O)O (stereo partly drawn),Potency,[1],inactive
same,Potency,[2],inactive
same,Potency,[3],inactive
same,Potency,[4],inactive
same,Potency,[6],inactive
O=c1cc(CO)occ1O,Potency,[1],inactive
same,Potency,[2],inactive
same,Potency,[3],inactive
same,Potency,[4],inactive
same,Potency,[5],inactive
same,Potency,[6],inactive
C[C@H]1C[C@@H](O)CC(C)(C)C1,Potency,[1],inactive
same,Potency,[2],inactive
same,Potency,[3],inactive
same,Potency,[4],inactive
same,Potency,[6],inactive
N=c1nc(N2CCCCC2)cc(N)n1O,Potency,[1],21.9 µM (active)
same,Potency,[2],inactive
same,Potency,[3],inactive
same,Potency,[4],inactive
same,Potency,[6],inactive
CC1(C)CO[C@@H](CC(=O)O)CN1,Potency,[1],inactive
same,Potency,[2],inactive
same,Potency,[3],inactive
same,Potency,[4],inactive
same,Potency,[5],inactive
same,Potency,[6],inactive
O=c1[nH]c(=O)n([C@H]2C[C@H](O)[C@@H](CO)O2)cc1I,Potency,[1],inactive
same,Potency,[2],inactive
same,Potency,[3],inactive
same,Potency,[4],inactive
same,Potency,[6],inactive
